Results from PubChem BioAssay (NCI).
About 83,000 compounds went through this panel and 20% of them were active in at least one assay; those are over-represented in the sample as a whole.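 Interpretation: 100, growth as untreated; towards 0, rising growth inhibition; 0, no net growth; 0 to -100, cell death. Compounds scoring below 10 were considered active.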 Values without a mark were called inactive. Active and inactive are the calls of the source.

Assays:
Assay in all cases: NCI-60 one-dose screen, 48 h (100 = growth as untreated, 0 = no growth, -100 = all killed)
Conditions in all cases: 10 µM unless noted
DU-145 prostate = tested on: DU-145 prostate
K-562 leukemia = tested on: K-562 leukemia
MALME-3M melanoma = tested on: MALME-3M melanoma
MDA-MB-231 breast = tested on: MDA-MB-231 breast
RXF 393 renal = tested on: RXF 393 renal
SF-268 CNS = tested on: SF-268 CNS
SF-295 CNS = tested on: SF-295 CNS
SF-539 CNS = tested on: SF-539 CNS
UACC-257 melanoma = tested on: UACC-257 melanoma
M14 melanoma = tested on: M14 melanoma
HCT-15 colon = tested on: HCT-15 colon
HT29 colon = tested on: HT29 colon
SNB-75 CNS = tested on: SNB-75 CNS
SNB-19 CNS = tested on: SNB-19 CNS
U251 CNS = tested on: U251 CNS
PC-3 prostate = tested on: PC-3 prostate
SK-MEL-5 melanoma = tested on: SK-MEL-5 melanoma
UACC-62 melanoma = tested on: UACC-62 melanoma
SK-MEL-28 melanoma = tested on: SK-MEL-28 melanoma
LOX IMVI melanoma = tested on: LOX IMVI melanoma

SMILES	growth (DU-145 prostate)	growth (K-562 leukemia)	growth (MALME-3M melanoma)	growth (MDA-MB-231 breast)	growth (RXF 393 renal)	growth (SF-268 CNS)	growth (SF-295 CNS) [%]	growth (SF-539 CNS)	growth (UACC-257 melanoma)	growth (M14 melanoma)	growth (HCT-15 colon)	growth (HT29 colon)	growth (SNB-75 CNS)	growth (SNB-19 CNS) [%]	growth (U251 CNS)	growth (PC-3 prostate) [%]	growth (SK-MEL-5 melanoma)	growth (UACC-62 melanoma)	growth (SK-MEL-28 melanoma)	growth (LOX IMVI melanoma) [%]
CC([C@H]1CCC2C3CCC4C(=O)C(NC=O)=CC[C@]4(C)C3CC[C@@]21C)N(C)C (stereo partly drawn)	59.5%	15%	-2.06% (active)	11.2%	-53.3% (active)	-3.89% (active)	36.6	-45.6% (active)	-20.9% (active)	-33% (active)	-37.1% (active)	-20.2% (active)	34.1%	76	25.6%	27.4	-56% (active)	-39.7% (active)	-70.1% (active)	
NCCCNc1nc2ccccc2c2c(=O)c3cc(F)cc(Cl)c3sc12	64.1%	-17.7% (active)	106%	51.4%	73.6%	79.9%	102	83%	114%	90.4%	64.1%	4.38% (active)	69.7%	89.4	-63.9% (active)	59.4	98.3%	98.7%	107%	79.4
COC(=O)/C=C1\S/C(=N\Nc2ccc([N+](=O)[O-])cc2[N+](=O)[O-])N(C2CCCCC2)C1=O	44.2%	17.8%	87.5%	59.8%	62%	71%	77.1	69.2%	80.1%	78.1%	11%	26.7%	51.4%	51.3	25.8%	18.4	82.4%	38.7%	86.5%	
CC(=O)CC[C@H]1C(=O)N[C@@H](C(C)C)C(=O)N[C@@H](Cc2cc(O)cc(F)c2)C(=O)N2CCC[C@H](N2)C(=O)O[C@H](/C(C)=C/C=C/C(=O)OC(C)(C)C)C/C=C/C=C/[C@H](O)[C@H](C)[C@H]1O	42.6%	21.6%	73.6%	47.5%	-5.28% (active)	54.4%	50.2	66.8%	53%	54.9%	26.6%	29.6%	54.6%	70	43.3%	48.6	51%	52.4%	59.4%	
CC1(C)C2CC1C1(/C=N/NC(N)=S)C(C2)C(C#N)(C#N)C1(C#N)C#N (stereo not drawn)	82.6%	13.6%	67%	57.3%	71.7%	97.4%	111	101%	79.9%	87.6%	27.5%	60.6%	101%	94.8	82.1%	70.7	85.6%	78.8%	88.7%	
NCCCNc1nc2ccccc2c2c(=O)c3cc(C(F)(F)F)ccc3sc12	-0.179% (active)	-21.4% (active)	87.1%	-35.2% (active)	55.7%	47.1%	71.7	-20% (active)	96.1%	-26.9% (active)	-55.7% (active)	-23.4% (active)	60.1%	30.4	-55.7% (active)	37.3	45.8%	95.1%	81.2%	
CCOc1c(B(O)O)cccc1-c1nc2ccc3[nH]ncc3c2c2c1CCCC2	66.9%	63.4%	101%	33.9%	-5.22% (active)	58.6%	59.3	18.6%	135%	120%	48.4%	78.7%	-38.5% (active)	85.2	75.4%	68.3	86.7%	88.1%	96.5%	
Cc1ccc(C(=O)NCCNc2nccc(-c3c(-c4cccc(F)c4)nc4sccn34)n2)cc1	62.9%	48.7%	47.3%	72.5%	39.9%	60%	62.5	90.1%	75.1%	44%	38.9%	35.9%	-1.5% (active)	69.5	62%	56.2	37.6%	23.7%	65%	
